# mIDH1 inhibitor: inhibitors of human mutant IDH1 R132H | IDH1-R132H enzyme, NADPH consumption, diaphorase/resazurin fluorescence | Potency, µM (doses to about 76.6 µM), usual class: inhibitors | 0.093% of 390,000 active | AID 602179; note: nearly all actives have a fitted effect of over 65% in size
#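 IDH1-R132H (0.5 ug/mL) preincubated 30 min with compound, then NADPH (0.016 mM) and alpha-KG (2 mM) added; 80 min at RT, pH 7.5. Remaining NADPH coupled via diaphorase/resazurin to fluorescence (540/590 nm); concentration-response curves normalized to no-enzyme control.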
# A549 tox: kills or reduces viability of A549 cells in Nrf2 counter-screen | A549 ARE-Fluc cells, CellTiter-Fluor viability, 18-24 h | Potency, µM (titrated, usually from 46 µM), hits mostly inhibitors | 0.16% of 390,000 active | AID 504648
#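 A549 ARE-Fluc cells in 5% FBS OPTI-MEM, 5000 cells/well, rested 2 h then exposed to compounds in concentration-response for 18-24 h at 37 °C. Viability by CellTiter-Fluor fluorescence (Ex 405/Em 525) after 30 min; luciferase luminescence (BugLite, 15 min, RT) read afterwards.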
# Mito fusion act: inhibitors of mitochondrial division or activators of mitochondrial fusion; Potency, µM (titrated, usually from 46.1 µM), most hits filed as activators; S. cerevisiae fusion-defective mutant growth rescue, CellTiterGlo 48 h; 0.23% of 320,000 active; note: nearly all actives have a fitted effect of over 45% in size
#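 Compounds are tested for their ability to restore growth of mitochondrial fusion-defective yeast strains at non-permissive 37C in YPEG medium over 48 hours. Viability is quantified by luciferase luminescence.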
# TrxR1 substrate: is turned over as a substrate by rat TrxR1. O89049. Potency, µM (doses to about 114 µM). 0.01% of 390,000 active. purified TrxR1 substrate turnover, NADPH consumption readout; note: nearly all actives have a fitted effect of over 50% in size
# Target sequence (O89049 whole entry, looked up): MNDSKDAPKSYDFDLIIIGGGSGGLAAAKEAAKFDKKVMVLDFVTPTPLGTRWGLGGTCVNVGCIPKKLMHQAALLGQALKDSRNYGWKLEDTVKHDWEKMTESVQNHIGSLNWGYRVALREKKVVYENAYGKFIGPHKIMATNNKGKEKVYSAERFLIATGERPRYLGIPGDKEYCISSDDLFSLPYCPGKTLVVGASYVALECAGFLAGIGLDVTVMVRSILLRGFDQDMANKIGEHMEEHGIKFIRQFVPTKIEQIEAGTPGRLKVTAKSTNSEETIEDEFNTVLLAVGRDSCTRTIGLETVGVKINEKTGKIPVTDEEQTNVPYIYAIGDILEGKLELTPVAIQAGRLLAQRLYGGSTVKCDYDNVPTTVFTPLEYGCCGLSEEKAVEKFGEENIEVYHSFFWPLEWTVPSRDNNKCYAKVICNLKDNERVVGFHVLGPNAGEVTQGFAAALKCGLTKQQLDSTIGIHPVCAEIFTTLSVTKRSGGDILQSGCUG
#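 Rat TrxR1, dispensed at 90 nM, was prereduced with 400 uM NADPH (final) for 5 min at ~22 deg C, then incubated with compound 15 min before 400 uM selenite. A first-read NADPH fluorescence drop versus no-compound background flagged substrates.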
# Nrf2 block: inhibitors of Nrf2 signaling; Potency, µM (top dose mostly 46 µM), hits mostly inhibitors; AID 504444; A549 ARE-Fluc reporter, luciferase luminescence, 18-24 h; 2.1% of 360,000 active; note: nearly all actives have a fitted effect of over 60% in size
#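 Two sequential reads on A549 ARE_Fluc cells exposed to compound for 18-24 h: a CellTiter-Fluor fluorescence read for viability, then a luciferase luminescence read for Nrf2/ARE activity.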
# rTrxR1 inhibitor: blocks rat thioredoxin reductase 1 | recombinant rTrxR1, NADPH fluorescence consumption, selenite substrate | O89049 | Potency, µM (highest dose often 114 µM), usual class: inhibitors | 1% of 390,000 active; note: nearly all actives have a fitted effect of over 65% in size
#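 Rat TrxR1 (90 nM in the dispensed reagent) was pre-reduced with 400 uM NADPH for 5 min at room temperature, then incubated with compound for 15 min. After 400 uM selenite was added, NADPH fluorescence (Ex 340/Em 450 nm) was followed for 8 min.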
# A number is an active result; . = inactive; ? = inconclusive; / = no result given; [ ] = remark or other dose. Sampled rows, rich in hits. Any-hit rate of the full collection: about 3.1%. Calls come from the whole dose curve; as a rule, active = well fitted curve in the direction sought with a large enough effect; inconclusive = small, poorly fitted or top-dose-only effect, or another doubt; inactive = no such curve, though single readings can be large; an effect the other way counts as inactive or inconclusive.
SMILES,mIDH1 inhibitor,A549 tox,Mito fusion act,TrxR1 substrate,Nrf2 block,rTrxR1 inhibitor
CC(=O)Nc1cccc(S(=O)(=O)N2CCN(S(=O)(=O)c3ccc4c(c3)OCCO4)CC2)c1,/,.,/,/,?,/
Cc1ccc(Cl)cc1NC(=O)Nc1nnc(N(C)Cc2ccccc2)s1,.,.,/,.,.,.
CC1(C)N=C(SCC(=O)Nc2ccc(Cl)cc2)C(c2ccc(Cl)cc2)=N1,.,?,.,.,26µM,.
CC(=NNC(=O)c1ccncc1)c1ccccc1O,.,.,/,.,?,.
CCCCCCC[n+]1ccc(/C=C/c2c[nH]c3ccccc23)c2ccccc21,/,/,/,.,/,?
Cc1ccc(CNc2ncnc3ccc(-c4c(C)noc4C)cc23)cc1,/,.,/,/,?,/
CCSc1nc2sc3c(c2c(=O)n1-c1ccc(OC)cc1)CCN(C)C3,.,.,.,.,23.1µM,.
Cc1sc2ncnc(N3CCC(C(=O)Nc4ccc(Br)cc4Br)CC3)c2c1C,.,.,.,.,21µM,.
O=S(=O)(Nc1cccc2cccnc12)c1ccc(Br)cc1,/,?,/,/,8.2µM,/
O=C(CCn1nc(-c2ccc(Cl)cc2)c2ccccc2c1=O)Nc1ccc(OC(F)(F)F)cc1,/,.,/,.,.,.
Cc1ccc(C)c2c1NC(C(=O)O)C1CC=CC21 (stereo not drawn),/,.,/,.,.,3.16µM
O=[N+]([O-])c1ccc(N/N=C/c2c[nH]c3ccccc23)c(S(=O)(=O)Nc2ccc(Cl)cc2)c1,.,20.6µM,.,.,14.6µM,.
COc1cc2c(C(=O)N3CCOCC3)c(CSc3ccccc3)n(C)c2cc1Br,.,?,.,.,26µM,.
O=C(NCC(c1ccco1)S(=O)(=O)c1ccc(Cl)cc1)c1ccccc1F (stereo not drawn),.,.,/,.,/,14µM
COc1ccc(CNC(=O)CSCc2cnn(-c3ccccc3)c2-n2cccc2)cc1,.,.,.,.,.,.
O=C(CCl)c1cc2c3c(c1)CC(=O)N3CCC2,.,.,.,.,?,89µM
CN(c1ccccc1)S(=O)(=O)c1cccc(NC(=O)Cc2n[nH]c(=O)c3ccccc23)c1,.,.,.,.,16µM,.
COc1cc(C(=O)N/N=C(\c2ccccc2)c2ccccn2)cc(OC)c1OC,.,?,.,.,4.61µM,.
COc1ccc(OC)c(NC(=O)Cc2c(C)n(C(=O)c3ccc(Cl)cc3)c3ccc(OC)cc23)c1,/,.,/,.,23.1µM,.
CN(CCN(C)c1nc(-c2cccs2)nc2ccccc12)C(=O)OC(C)(C)C,/,.,/,.,.,.
CCOC(=O)C(=Cc1ccc(Br)cc1)C(=O)OCC,.,?,.,.,18µM,25µM
CC1(OC(=O)C2CCCC2)C(=O)C=C2C=C(c3ccsc3)N(CCCCO)C=C2C1=O (stereo not drawn),.,.,.,.,.,.
CCCSc1nc(O)c(C(c2ccc(OC)c(O)c2)c2c(O)nc(SCCC)n(C)c2=O)c(=O)n1C,.,.,.,.,.,11µM
O=C(Nc1ccc(S(=O)(=O)NCc2ccco2)cc1)c1ccncc1,.,.,.,.,13µM,.
CC(=O)N1CCCc2cc(S(=O)(=O)N3CCCC(C(=O)N4CCN(c5ccccc5)CC4)C3)ccc21 (stereo not drawn),.,.,.,.,13µM,.
SMILES,mIDH1 inhibitor,A549 tox,Mito fusion act,TrxR1 substrate,Nrf2 block,rTrxR1 inhibitor
COc1ccc(S(=O)(=O)N2CCN(c3nc(-c4cccs4)nc4ccccc34)CC2)cc1,/,.,/,.,?,.
O=c1c(O)c(-c2ccc(O)c(O)c2)oc2cc(O)ccc12,.,.,/,.,12µM,.
COc1ccc(-c2c(C)nc(N)nc2-c2ccc(OC)cc2O)cc1,.,.,.,.,.,.
COC(=O)c1cc2oc3ccccc3c2n1Cc1cccc(C)c1,.,.,/,.,.,.
O=C(C[N+]1(CCO)CCOCC1)c1cccc2ccccc12,/,/,/,.[0.0914 µM],/,.
Cc1cccc(NC(=O)c2ccc(CNS(=O)(=O)c3ccc4c(c3)C(C)(C)C(=O)N4C)cc2)c1,.,.,/,.,21µM,.
COc1cccc(/C=C/c2ccnc3ccccc23)c1OC,/,/,/,.,/,.
Cc1n[nH]c(C)c1S(=O)(=O)N(CC(=O)NCc1ccccc1Cl)c1ccc(C(C)C)cc1,.,.,/,.,?,.
CC(C)CN(CC(C)C)c1ccc(/C=C/c2ccnc3ccccc23)cc1,/,/,/,.[0.0914 µM],/,.
CN(C)c1ccc(C=Nc2ccc(/C=C3\C=Cc4ccccc43)cc2)cc1,/,/,/,.,/,.
O=C1NC[C@@H](Cc2cccc3ccccc23)N(CC2(c3ccccc3)CC2)C1=O,.,?,.,.,21µM,.
O=C(Nc1ccc(Oc2cccnc2)cc1)c1ccc([N+](=O)[O-])cc1,.,.,.,.,.,.
CCc1nnc(NC(=O)C2CCN(C(=O)c3ccco3)CC2)s1,.,.,.,.,.,.
CCOC(=O)c1c(C)[nH]c(C(=O)OC(C(=O)N(C)C)c2ccccc2)c1C (stereo not drawn),/,/,/,.,/,.
